TRPV1 ag: agonists of human vanilloid receptor 1 (TRPV1); Q8NER1; TRPV1-expressing cells, Fluo-8 calcium influx, agonist mode; activation, % at 8.33 µM; actives 0.19% (n = 320,000); in the data active = activation above about 80%; inconclusive = between about 30% and that limit; also: 0% is about no effect
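Cells expressing TRPV1 were dye-loaded with Fluo-8 and read kinetically: 10 s baseline, 3 min after compound (agonist portion), then 2 min after EC20 capsaicin (allosteric enhancer portion). Calcium-bound dye fluorescence at 480/520 nm.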
D1 potentiator: enhances dopamine response at the human D1 receptor | P21728 | HEK293 TREx D1 cells, calcium flux, dopamine EC20 potentiation | potentiation, % at 10 µM | actives 0.036% (n = 360,000); in the data active = potentiation above about 30%; also: 0% is about no effect
Target sequence (P21728 whole entry, looked up): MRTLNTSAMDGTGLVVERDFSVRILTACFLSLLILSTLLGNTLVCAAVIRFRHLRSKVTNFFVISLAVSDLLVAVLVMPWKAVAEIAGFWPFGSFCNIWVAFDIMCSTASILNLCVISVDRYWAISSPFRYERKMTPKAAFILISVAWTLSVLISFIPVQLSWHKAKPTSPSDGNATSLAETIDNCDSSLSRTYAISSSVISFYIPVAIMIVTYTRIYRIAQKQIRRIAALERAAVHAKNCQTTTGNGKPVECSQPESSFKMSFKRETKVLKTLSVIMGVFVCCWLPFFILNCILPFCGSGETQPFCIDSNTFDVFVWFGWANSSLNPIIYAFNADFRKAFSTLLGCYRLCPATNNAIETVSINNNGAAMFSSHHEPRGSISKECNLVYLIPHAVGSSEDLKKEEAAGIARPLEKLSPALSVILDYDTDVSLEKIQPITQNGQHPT
TRPV1 PAM: potentiators of human vanilloid receptor 1 (TRPV1); TRPV1-expressing cells, Fluo-8 calcium influx, capsaicin EC20 potentiation; potentiation, % at 8.33 µM; actives 0.02% (n = 320,000); in the data active = potentiation above about 80%; inconclusive = between about 30% and that limit; also: 0% is about no effect
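Cells expressing TRPV1 were dye-loaded with Fluo-8 and read kinetically: 10 s baseline, 3 min after compound (agonist portion), then 2 min after EC20 capsaicin (allosteric enhancer portion). Calcium-bound dye fluorescence at 480/520 nm.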
D1 antag: blocks dopamine activation of the human D1 receptor; HEK293 TREx D1 cells, calcium flux, dopamine EC80; hits give low values; activity change, negative = inhibition, % at 10 µM; actives 3.2% (n = 360,000); in the data active = activity change below about -30%; also: % is scaled to controls: 0 for no effect and ±100 for the full control effect
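Tetracycline-induced HEK293 Trex D1 cells, force-coupled to calcium, dye-loaded; compounds added and read 180 s, then EC80 dopamine added and calcium flux tracked kinetically another 180 s.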
D1 agonist: activates the human D1 dopamine receptor. AID 504660. activation, % at 2 µM. P21728. HEK293 T-REx D1 cells, calcium flux, agonist mode. actives 1% (n = 360,000); in the data active = activation above about 30%; also: 0% is about no effect
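Tetracycline-induced HEK293 TREx D1 cells, force-coupled to calcium signalling, were dye-loaded with a no-wash calcium kit. Compound was pin-added after a 10 s baseline. Fluorescence was read kinetically at 1 cycle/s for 180 s, with calcium rises flagged as agonism.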
Starred values were filed as active, the others as inactive; ? = inconclusive; . = not tested or not shown; ! = not confirmed by another sample. A selection: hits, their analogues and other compounds. The true share with any hit is near 4.2%.

SMILES	TRPV1 ag	D1 potentiator	TRPV1 PAM	D1 antag	D1 agonist
Cc1nn(C(C)C(=O)NCCc2ccccc2)c(=O)c2cc3occc3n12 (stereo not given)	-2.2	-6.3	4.8	-4.5	-0.6
N#Cc1ccc(OCC(=O)N2CCN(C(=O)c3ccco3)CC2)cc1	-3.9	2.7	0.3	-35.0*	1.6
Nn1c(COc2ccc(Cl)cc2)nc2ccccc2c1=O	-3.2	-5.2	2.3	6.5	-0.4
COc1ccc(Cl)cc1NC(=O)Cn1c(=O)n(Cc2ccc(F)cc2)c(=O)c2cccnc21	.	-6.8	.	-0.5	6.1
Oc1ccccc1N=Cc1c(O)ccc2ccccc12	97.0*	2.0	-5.8	4.9	101.3*
O=S(=O)(Nc1ccc(-c2ccc(N3CCCC3)nn2)cc1)c1ccc(OC(F)(F)F)cc1	.	1.8	.	-9.0	3.1
Cc1cc(C)cc(OCC(=O)Nc2ccc(-c3nc4ccccc4o3)cc2)c1	.	-3.1	.	-32.2*	9.0
Cc1csc2c(NC3CCN(Cc4ccccc4)CC3)ncnc12	4.1	-9.2	12.6	-36.8*	10.9
Cc1ccc(NC(=O)Cc2ccc(F)cc2)cc1	27.8	1.8	-12.6	-8.7	-2.4
COc1ccc(C(=O)NCCC(=O)NCc2cc(=O)n(C)c(=O)n2C)cc1	0.4	-4.4	18.7	-51.2*	1.2
Cc1cc(N2CCN(C)CC2)nc2ccc(NC(=O)c3cccnc3Cl)cc12	0.5	30.1*	-7.1	2.2	2.2
Cc1cc(SCC(=O)OCC(=O)NCc2ccc3c(c2)OCO3)c(C)cc1Br	?	-1.6	-18.0	-38.4*	14.4
COc1cccc(C(=O)NC2CC3CCCC(C2)N3CC(=O)Nc2ccccc2)c1 (stereo not given)	-3.3	0.8	14.6	10.6	8.2
CCN(CC)C(=O)Cn1c(=O)n(CCCCCC(=O)NCc2ccc(C)cc2)c(=O)c2sccc21	.	0.1	.	3.0	-1.4
O=CNC1CCCc2c1[nH]c1ccc(Cl)cc21 (stereo not given)	10.2	-2.3	?	-37.2*	1.8
O=C(CSc1nc2c([nH]c3ccccc32)c(=O)n1-c1ccc(Cl)cc1)NCc1ccccc1	.	-1.2	.	-1.8	3.6
O=C(Nc1ccncc1)C1c2ccccc2Oc2ccccc21	-8.7	-4.5	11.5	39.4	43.9*
Cc1nnsc1C(=O)Nc1ccc(S(=O)(=O)N2CCC(C)CC2)cc1	?	-8.7	-10.1	-48.4*	20.8
COc1cc(N)c(C(=O)c2nccc3cc(OC)c(OC)cc23)cc1OC	-2.2	-2.5	-17.2	26.9	15.5
Oc1ccc(/C=N/n2c(COc3ccccc3)n[nH]c2=S)cc1O	2.5	0.6	-1.7	-3.7	1.1
CN(C)C=Nc1c(Br)cc(Br)c2nonc12	?	6.5	-9.1	-74.3*	415.5*
Cc1cccc(N2CCN(C(=O)c3cc4c(=O)n(C)c5ccccc5c4n3C)CC2)c1C	-1.3	2.9	-2.1	-0.1	2.9
COc1ccc([N+](=O)[O-])cc1Nc1c2ccccc2nc2ccccc12	6.0	-9.6	6.4	-40.9*	0.5
O=C(Cc1ccccc1)Nc1cccc(N2CCCC2)c1	-1.6	2.7	-0.5	-35.2*	1.0
O=C(Nc1cccc(-n2cnnn2)c1)c1cc(Cl)ccc1Cl	?	-10.2	-11.8	-44.1*	4.8
SMILES	TRPV1 ag	D1 potentiator	TRPV1 PAM	D1 antag	D1 agonist
CCc1ccc2c(c1)NC(c1cccnc1)=NC(c1ccc(C(C)(C)C)cc1)=N2	.	0.8	.	1.2	1.8
O=C(O)CCCC(=O)Nc1ccc(Cl)cc1	0.8	-5.8	-46.5	-54.3*	3.9
COc1cc(OC)c(NC(=O)c2sc3nc4n(c(=O)c3c2C)CCCC4)cc1Cl	.	-1.6	.	-2.0	26.7
C=CCn1c(SCC(=O)Nc2cc(C)on2)nc2sc(CC)cc2c1=O	0.6	-2.9	0.3	-41.9*	-3.4
CCCCn1c(=N)n(CCOc2ccccc2OC)c2ccccc21	.	-7.7	.	-3.0	32.7*
COc1cc(CC(=O)OCC(=O)N2CC(=O)Nc3ccccc32)cc(OC)c1OC	2.6	-4.1	-1.2	-32.7*	0.7
O=C(Cc1cccs1)Nc1cccc(-c2nc3cc4ccccc4cc3[nH]2)c1	8.6	-5.5	1.0	-38.4*	0.1
Cc1ccc(OCC(=O)Nc2nnc(SCc3cc(=O)n4cc(C)ccc4n3)s2)cc1	.	-2.1	.	-0.4	0.1
CC(=O)Nc1cccc(NC(=O)C(=O)NCCc2sc(-c3ccccc3)nc2C)c1	.	-5.7	.	-40.0*	9.1
c1ccc(CNCCC(Cc2ccccc2)c2ccco2)cc1 (stereo not given)	2.3	-6.5	-26.8	-2.4	18.9
CCc1ccc(NC(=O)CCc2c(C)n(C)c3cc(-c4ccccc4C)nn3c2=O)cc1	.	-3.4	.	27.8	0.9
O=C(CSc1nnc(Cc2cc(=O)[nH]c(=O)[nH]2)n1-c1ccccc1)N1CCCCC1	.	0.5	.	24.6	1.0
COc1ccc(OC)c(NC(=O)CCN2CCN(c3ccccc3F)CC2)c1	1.1	-9.8	12.1	-38.2*	6.4
O=[N+]([O-])c1ccc(N2CCOCC2)cc1O	-2.0	-6.5	25.2	-0.1	5.6
CN1CCN(c2ncnc3c2c(-c2ccccc2)cn3-c2ccc(F)cc2)CC1	9.4	-14.1	-1.2	-41.8*	1.9
CC1CCN(CCOCCOc2ccc(Cl)cc2Br)CC1	-3.0	-12.9	4.4	-4.0	6.4
Cc1csc(=Nc2cccnc2)n1CC1CCCCC1	?	-0.3	-18.0	0.2	2.2
N=c1n(CCN2CCCCC2)c2ccccc2n1CC(O)COc1ccc(Cl)cc1Cl (stereo not given)	.	-3.1	.	1.3	194.9*
Cc1ccc(NC(=O)C[n+]2ccn(C3=C([O-])c4ccccc4C3=O)c2)cc1	-1.5	-5.2	5.9	-41.2*	2.2
Cc1ccc2c(c1)C1CN(C)CCC1N2C(=O)c1cccc(S(=O)(=O)N(C)C)c1 (stereo not given)	-6.7	-7.1	5.8	-7.2	4.6
COc1ccc(N2CC(NC(=O)c3ccc(OC(C)C)cc3)CC2=O)cc1 (stereo not given)	.	1.1	.	.	-2.1
Cc1ccc(NC(=O)c2cccc(S(=O)(=O)N3CCc4ccccc4C3)c2)nc1	0.7	-0.1	3.6	-2.2	-0.2
Cc1ccc(S(=O)(=O)N2CCCCC2)cc1NC(=O)Cn1ccsc1=N	3.9	-7.8	-13.7	-39.1*	3.3
Fc1ccc(Nc2nc(NCc3ccco3)c3ccccc3n2)cc1	-6.3	-19.2	-7.4	-46.5*	22.8
CCOc1ccccc1CN1C(=O)c2ccccc2C1C(=O)NC1CCCCCC1 (stereo not given)	.	1.3	.	-5.3	-1.2
O=C(O)/C=C/C(=O)N1CCN(c2cccc(Cl)c2)CC1	-0.3	-19.9	12.8	-40.8*	5.7
O=C(CN1CCN(S(=O)(=O)c2ccccc2[N+](=O)[O-])CC1)Nc1ccc(N2CCOCC2)cc1	4.6	-13.1	-3.8	-46.0*	8.8
O=C(CCc1ccccc1)NNC(=O)Nc1ccccc1	-2.0	1.4	1.6	1.9	2.6

Compound activity from PubChem.
